RBX1-CUL1 inh = human ROC1-CUL1 E3 ligase inhibition | 140,000 tested, 0.6% active | P62877+Q13616 | inhibition, % at 10 µM | in vitro K48 di-Ub FRET, acceptor:donor ratio, 45 min; in the data active = inhibition above about 25%
Target sequence (P62877 whole entry, looked up): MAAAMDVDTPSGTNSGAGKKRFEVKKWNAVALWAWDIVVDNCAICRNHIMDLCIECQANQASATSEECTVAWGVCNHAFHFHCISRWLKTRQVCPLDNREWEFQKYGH
Target sequence (Q13616 whole entry, looked up): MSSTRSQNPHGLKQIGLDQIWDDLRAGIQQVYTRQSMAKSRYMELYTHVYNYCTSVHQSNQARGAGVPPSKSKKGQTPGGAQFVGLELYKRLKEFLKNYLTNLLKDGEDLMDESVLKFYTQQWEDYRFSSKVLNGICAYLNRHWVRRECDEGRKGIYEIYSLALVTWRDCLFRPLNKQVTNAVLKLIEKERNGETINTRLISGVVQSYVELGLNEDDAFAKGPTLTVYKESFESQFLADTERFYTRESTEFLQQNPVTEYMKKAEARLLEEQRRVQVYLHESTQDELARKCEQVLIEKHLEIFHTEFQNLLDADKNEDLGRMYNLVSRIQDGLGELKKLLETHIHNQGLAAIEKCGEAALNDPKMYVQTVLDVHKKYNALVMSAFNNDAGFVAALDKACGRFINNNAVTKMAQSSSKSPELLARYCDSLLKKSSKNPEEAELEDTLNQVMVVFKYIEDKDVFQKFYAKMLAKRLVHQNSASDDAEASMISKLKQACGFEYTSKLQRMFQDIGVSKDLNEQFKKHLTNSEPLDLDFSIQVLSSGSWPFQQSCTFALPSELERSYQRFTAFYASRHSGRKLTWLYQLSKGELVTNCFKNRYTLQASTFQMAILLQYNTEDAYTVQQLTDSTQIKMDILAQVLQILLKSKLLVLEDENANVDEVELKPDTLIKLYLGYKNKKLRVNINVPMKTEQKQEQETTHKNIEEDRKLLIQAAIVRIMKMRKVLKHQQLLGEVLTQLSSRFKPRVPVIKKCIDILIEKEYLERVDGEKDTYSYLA
Large screens that a line does not name were inactive. Many of the other results were omitted from the sample, so hits are more common in it than they were.

O=C1C=CC2(c3ccccc3-c3ccccc32)S(=O)(=O)C1	RBX1-CUL1 inh 61
COc1ccc(-c2cc(C(=O)Nc3ccc(NS(=O)(=O)c4ccc(C)cc4)cc3)c3ccccc3n2)c(OC)c1	none
COc1cccc(Nc2nnc(N)n(C(=O)c3ccccc3)c2=N)c1	none
CC(=O)NCc1ccc(OC(C)=O)c(OC(C)=O)c1	none
Cc1ccccc1C(c1ccccc1)C1C(=O)c2ccccc2C1=O (stereo not drawn)	none
C=CCN1C(=O)S/C(=C/c2cccn2-c2ccc(C(=O)O)cc2)C1=O	none
COc1ccc(CC2=NOC(CNC(=O)c3ccccc3-n3cccn3)C2)cc1 (stereo not drawn)	none
CCc1ccc(NC(=O)CN2CCN(c3ccccc3C)CC2)cc1	none
CCOc1nc2c(c(-c3ccc(OC)cc3)c1C#N)CCc1ccccc1-2	none
COc1ccccc1/C=C1\Oc2cccc(OC)c2C1=O	none
O=C(O)CN1C(=O)/C(=C/c2ccccc2C(F)(F)F)SC1=S	none
COc1cc(/C=C2\C(=O)NN(c3ccccc3)C2=O)cc(Cl)c1OCc1ccccc1C	none
Cc1ccc(C2c3c(n[nH]c3C)OC(=N)C2C#N)o1 (stereo not drawn)	none
Cc1cc(C(C)(C)C)cc(C)c1CSc1ncnc2nc[nH]c12	none
O=C1c2cccc3cccc(c23)C(=O)N1CCc1n[nH]c(=S)n1-c1ccccc1	none
COc1cccc(N2C(=O)CN(Cc3c[nH]c4ccccc34)CC2C)c1 (stereo not drawn)	none
O=C1NN(c2ccc(I)cc2)C(=O)/C1=C\c1cccc(I)c1	none
CC1=NN(c2ccccc2)C(=O)C1C(c1ccccc1C(=O)O)C1C(=O)N(c2ccccc2)N=C1C (stereo not drawn)	none
COc1cccc(C(C2C(=O)Oc3ccc(C)cc3C2=O)C2C(=O)Oc3ccc(C)cc3C2=O)c1 (stereo not drawn)	none
CCOC(=O)c1c(C)sc(-c2c(-c3cccc(Cl)c3)[nH]c3c2c(=O)n(C)c(=O)n3C)c1O	RBX1-CUL1 inh 45
Cc1ccc(-c2nn3c(N)c(C#N)nnc3c2Cl)cc1	RBX1-CUL1 inh 94
CCn1c(CSCc2ccccc2)nnc1SCC(=O)Nc1nccs1	none
CC(=O)Sc1ccc(N2C(=O)CCC2=O)cc1	RBX1-CUL1 inh 37
CC(=O)Nc1ccc2occc2c1	none
O=C(NCc1cnc(-c2ccccc2)s1)c1cn(CC2CCCO2)nn1 (stereo not drawn)	none
O=C(O)CSc1ccc(Cl)cc1	none
COc1cc([C@@H]2C[C@H]3CN(C)C(=O)[C@]34CCCN24)ccc1OCc1ccccc1	none
Cc1c(N=NC2C(=O)NN(c3ccccc3)C2=O)c(=O)n(-c2ccccc2)n1C (stereo not drawn)	none
CC(C)OCCCNC(=S)Nc1ccc(Oc2ccccc2)cc1	none
Cc1c(CC(=O)N2CCCC(O)C2)c2c(n1Cc1ccc(F)cc1)CCCC2=O (stereo not drawn)	none
CC(C)C1CC(CCNCc2ccccc2F)(c2ccccc2)CCO1 (stereo not drawn)	none
Cn1ncc(N2CCC(CNC(=O)Nc3nnc(C(C)(C)C)s3)C2)cc1=O (stereo not drawn)	none
COc1cccc(CN2CCC(n3nccc3NC(=O)Nc3ccccc3C)CC2)c1	none
COc1ccc(C(=O)Nc2nc3c(s2)Cc2cc(OC)ccc2-3)cc1	RBX1-CUL1 inh 40
O=C1S/C(=C\c2ccc(Sc3ccccc3)o2)C(=O)N1c1ccc(Cl)cc1	none
CN(C)c1cc(N/N=C/c2ccc(-c3ccc(C(=O)O)cc3)o2)nc(N(C)C)n1	RBX1-CUL1 inh 62
COc1cc(/C=C2/SC(=Nc3ccccc3C)NC2=O)c(Br)c(Br)c1O	none
C=CCC(=O)N1CCCC(Nc2ccc(F)c(F)c2)C1 (stereo not drawn)	none
CCOc1ccc(C2=C(C=NCCc3c[nH]c4ccccc34)C(c3ccccc3C)c3ccccc3O2)cc1 (stereo not drawn)	none
CC(=O)c1ccc(-c2cc(F)cc3c2OC(CNC(=O)[C@@H]2C[C@@H]4C=C[C@H]2C4)C3)s1 (stereo partly drawn)	none
CCN(CC)S(=O)(=O)c1ccc(OC)c(C(C)C)c1	none
O=C(O)COc1ccc(/C=C2/SC(=O)N(Cc3ccc(F)cc3)C2=O)cc1Br	none
Cc1ccc(NC(=O)c2c(NC(=O)C(C)(C)C)sc3c2CCCC3)c(C)c1	none
COc1ccc2cc[n+](C)cc2c1-c1c(OC)ccc2cc[n+](C)cc12	none
CC(C)(C)c1[nH]nc2c1C(c1cccc([N+](=O)[O-])c1)C(C#N)C(=N)O2 (stereo not drawn)	none
COC12C=CC(CC1)C1=C2C(=O)c2c(OC(=O)c3ccccc3)ccc(OC(=O)c3ccccc3)c2C1=O (stereo not drawn)	RBX1-CUL1 inh 70.8
CCS(=O)(=O)N1CCC(C(=O)NCc2ccc(C)cc2)CC1	none
CC(C)(C)c1ccc(-c2n[nH]c(=S)n2-c2ccccc2)cc1	none
COc1ccc(C2=N/C(=C\c3cc(Br)c(OC(C)C)c(OC)c3)C(=O)O2)cc1	none
O=C1SC(SCc2ccccc2Cl)=N/C1=C\c1ccco1	none
O=C1NC(=S)N=C1Cc1ccc(-c2cc(C(=O)O)ccc2Cl)o1	none
Cc1cccc(/C=C/C(=O)C2C=CC=CC(=O)C2=O)c1 (stereo not drawn)	none
O=C1NN(c2ccccc2)C(=O)/C1=C/c1cn(CCCOc2ccc(Cl)cc2)c2ccccc12	none
COc1ccc(NC(=O)C2CCN(C3NS(=O)(=O)C(c4ccc(C)c(C)c4)C3C)CC2)c(OC)c1 (stereo not drawn)	none
COc1ccccc1/C=C/C(=O)C1C=C(Br)C=CC(=O)C1=O (stereo not drawn)	none
O=S(=O)(c1c(F)c(F)c(F)c(F)c1F)C(F)F	RBX1-CUL1 inh 103.1
CCc1nc(NC(=O)NCc2cccc(C(F)(F)F)c2F)nn1C	none
Cc1nc(SCC(=O)N2CCCCC2)c2c3c(sc2n1)CCC3	none
CCOc1cc(Br)c(Br)c(/C=C2\SC(=S)N(CC(=O)O)C2=O)c1O	RBX1-CUL1 inh 28
CC(C)c1cc(N)cc(C(=O)O)c1O	none
Cc1ccc(-c2nn3c(-c4ccc(C)cc4)nnc3c3ccccc23)cc1	none
CC(C)(C)c1cc(C(=O)N/N=C/c2ccco2)n(-c2ccccc2)n1	none
COc1cc(CNc2ccc(N3CCCC3)cc2)cc(Cl)c1OC	none
O=C1NC(=Nc2cc(Cl)cc(Cl)c2)S/C1=C\c1ccco1	RBX1-CUL1 inh 28
Cc1cc(/C=C2\SC(=Nc3ccc(Cl)cc3)NC2=O)c(C)n1-c1cc(C(=O)O)cc(C(=O)O)c1	RBX1-CUL1 inh 100
COc1ccc2c(c1)C1=C3C(=CC4(C)CC(C)(C)CC3(C4)N2)CC(C)(C)C1 (stereo not drawn)	none
c1ccc(CSc2nc3ccccc3o2)c(CSc2nc3ccccc3o2)c1	none
Cc1ccc(C)n1-c1cc(C(=O)O)ccc1Cl	RBX1-CUL1 inh 101
CCOc1ccc(-c2cn3c(n2)sc2cc(C(=O)NCCCN4CCCCC4)ccc23)cc1	none
CCCC(C(=O)OCC)/C(C)=N/NC(=O)Cc1ccc(OC)cc1 (stereo not drawn)	none
COC(=O)c1ccc(/C=C2\SC(=S)N(CCCCCC(=O)O)C2=O)cc1	RBX1-CUL1 inh 81
Fc1ccc(-c2csc(NCCc3ccccc3)n2)cc1	none
CC1=C(C(=O)Nc2ccccc2)C(c2ccccc2Cl)n2c(s/c(=C/c3ccoc3)c2=O)=N1 (stereo not drawn)	none
CCC(=O)Nc1ccc(C(=O)OCC(=O)c2ccc(F)cc2)cc1	none
COC(=O)CN1CCN(S(C)(=O)=O)CC1	none
CCOC(=O)c1cccc(NS(=O)(=O)c2cc3[nH]c(=O)c(=O)[nH]c3cc2C)c1	none
COC(=O)c1sccc1NC(=O)CCSCCC(=O)Nc1ccsc1C(=O)OC	none

From PubChem
